Compound activity deposited in PubChem by several laboratories.
FBA Mtb inh: Mtb FBA enzyme inhibitors, primary screen, biochemical, fluorescence, strain H37Rv; Fructose-bisphosphate aldolase (Mycobacterium tuberculosis (strain ATCC 25618 / H37Rv)), …; purified M. tuberculosis FBA, fluorescence read-out; inhibition, % at 1 µM; 360,000 compounds, 2.3% hits; AID 588726, 2011; in the data active means inhibition above about 27%;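 further: 0% = vehicle and 100% = reference inhibitor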
CCHF vOTU inh-1: CCHFV vOTU protease inhibitors, primary screen, biochemical, Pep-AMC substrate, fluorescence; inhibition, % at 11.5 µM; 370,000 compounds, 0.55% hits; AID 651958, 2012; further: 0% = vehicle wells with enzyme and 100% = no enzyme wells
SARS 3CLpro inh: SARS-CoV 3CLpro protease inhibitors, primary screen, biochemical, quenched FRET. 290,000 compounds, 0.14% hits. AID 1706, 2009. Replicase polyprotein 1ab (Severe acute respiratory syndrome coronavirus), P0C6X7. inhibition, % at 6 µM. recombinant SARS-CoV 3CLpro, quenched FRET peptide cleavage; in the data active means inhibition above about 12%
DUSP3 inh: VHR1 phosphatase inhibitors, primary screen, biochemical, absorbance, uHTS | Dual specificity protein phosphatase 3 (Homo sapiens), P51452 | inhibition, % at 13.3 µM | recombinant VHR phosphatase, pNPP absorbance | 290,000 compounds, 0.52% hits; in the data active means inhibition above about 50%
RecA intein inh: Mtb RecA intein splicing inhibitors, primary screen, biochemical, fluorescence, HTS. AID 2221, 2009. inhibition, % (no concentration beside the values). cell-free RecA intein splicing. 290,000 compounds, 0.75% hits; in the data active means inhibition above about 30%;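 further: 0% = vehicle wells and 100% = reference inhibitor control wells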
Target sequence (P9WHJ3 whole entry, looked up): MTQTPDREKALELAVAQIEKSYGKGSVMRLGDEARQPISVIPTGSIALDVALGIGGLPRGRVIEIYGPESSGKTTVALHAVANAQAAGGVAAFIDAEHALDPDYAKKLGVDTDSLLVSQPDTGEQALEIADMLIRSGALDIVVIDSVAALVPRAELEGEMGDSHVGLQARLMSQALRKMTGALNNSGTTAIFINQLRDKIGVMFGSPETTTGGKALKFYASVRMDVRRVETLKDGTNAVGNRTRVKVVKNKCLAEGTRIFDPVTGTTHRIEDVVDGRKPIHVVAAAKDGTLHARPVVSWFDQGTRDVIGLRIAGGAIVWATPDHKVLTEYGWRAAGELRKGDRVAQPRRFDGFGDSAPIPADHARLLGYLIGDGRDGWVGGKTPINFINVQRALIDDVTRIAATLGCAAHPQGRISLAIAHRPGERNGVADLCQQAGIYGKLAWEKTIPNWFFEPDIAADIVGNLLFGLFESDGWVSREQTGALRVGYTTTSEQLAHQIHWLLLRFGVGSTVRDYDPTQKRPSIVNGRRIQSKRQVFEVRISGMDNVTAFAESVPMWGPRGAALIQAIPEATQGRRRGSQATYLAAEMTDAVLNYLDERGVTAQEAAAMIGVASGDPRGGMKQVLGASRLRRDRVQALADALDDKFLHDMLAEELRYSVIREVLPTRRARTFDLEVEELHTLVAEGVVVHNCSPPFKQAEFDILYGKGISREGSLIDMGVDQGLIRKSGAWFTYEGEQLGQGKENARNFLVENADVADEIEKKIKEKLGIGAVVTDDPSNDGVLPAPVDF
GDH-TPI inh: GDH-TPI coupling enzyme inhibitors, primary screen, artefact control for M. tuberculosis FBA inhibitor project, biochemical, absorbance, full deck; 360,000 compounds, 1.2% hits; AID 588335, 2011; GDH-TPI coupled enzyme counterscreen, NADH absorbance; inhibition, % at 4.8 µM;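 further: 0% = DMSO wells and 100% = wells lacking the enzyme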
GFP chromo cs: counter-screen: blocks GFP chromophore formation, dose response, counter-screen, biochemical, fluorescence, homogeneous. shares compounds with RecA intein inh. cell-free GFP chromophore formation. EC50, µM. 2,100 compounds, 83% hits. AID 434968, 2010; call rule not given here
CCHF vOTU inh-2: CCHFV vOTU protease inhibitors, confirmation, biochemical, Pep-AMC substrate, fluorescence. AID 686976, 2013. 1,900 compounds, 17% hits. Recombinant CCHFV vOTU. inhibition, % at 11.5 µM. shares compounds with CCHF vOTU inh-1
* = called active by the depositor; . = no result given. Compounds with a hit are over-represented: about 4.7% of the library has one in this group of screens. Unless noted, no stated cut-off is given here; in the data, active means inhibition above about 30%; inactive means the rest.

SMILES	FBA Mtb inh	CCHF vOTU inh-1	SARS 3CLpro inh	DUSP3 inh	RecA intein inh	GDH-TPI inh	GFP chromo cs	CCHF vOTU inh-2
CC(C)Cn1c(N)c(C(=O)COC(=O)CCc2nc3ccccc3s2)c(=O)n(C)c1=O	-2.7	11.2	-0.4	-6.4	0.5	-6.3	.	.
O=[N+]([O-])c1cc(O)c2ncccc2c1	.	34.9*	1.1	8.5	36.8*	.	11.8*	51.8*
N#C/C(=C1\CCCN1)c1ccc2ccccc2n1	-0.1	-4.9	0.3	1.5	-3.3	6.0	.	.
COc1ccc(/C=C2/C(=O)N(c3ccccc3)N=C2C)cc1Br	5.3	73.9*	-2.4	13.3	45.1*	11.2	8.04*	0.2
Cc1ccc(-n2c(-c3cccs3)nc3nc4ccccc4nc32)cc1	.	-9.6	7.9	21.2	-0.9	.	.	.
COC(=O)c1cccc(-c2ccc(C(c3c(C)[nH][nH]c3=O)c3c(C)[nH][nH]c3=O)o2)c1	-6.1	57.4*	-0.7	12.9	100.3*	1.9	0.536*	3.3
CCO/C=C1/C(=O)N(Cc2ccccc2)C(=O)c2ccccc21	2.5	95.1*	2.9	16.8	36.3*	-1.1	>12	108.1*
O=C(/C=C/c1ccc(O)cc1)c1ccc(NC2=C(N3CCCCC3)C(=O)c3ccccc3C2=O)cc1	-7.2	84.4*	2.7	20.9	56.8*	16.0	6.07*	59.9*
CC1OC(Nc2cccc3ccccc23)C(O)C(O)C1O (stereo unspecified)	7.7	65.1*	3.7	29.5	45.8*	3.7	>38	-34.0
Cc1ccc(NC2=C(N3CCCCC3)C(=O)c3ccccc3C2=O)cc1	-2.6	96.3*	-3.5	6.2	67.4*	8.8	9.52*	84.5*
NC1=C(Br)C(=O)c2ccccc2C1=O	0.3	90.6*	0.9	13.1	89.6*	6.1	5.38*	98.6*
CCC(=O)N(C1=C(NC)C(=O)c2ccccc2C1=O)C(C)C	-6.6	46.5*	10.2	-10.8	45.0*	4.3	38.7*	23.2
COc1ccc(C)cc1NC(=O)NC1CCN(Cc2ccccc2)CC1	3.7	-2.4	-7.5	8.3	-0.8	-3.4	.	.
Cn1c(=O)c([N+](=O)[O-])c(N2CCSCC2)c2ccccc21	0.6	2.1	7.5	7.7	.	22.8	.	.
CNC1=C(N(C(C)=O)c2ccc(Br)cc2)C(=O)c2ccccc2C1=O	-5.8	93.5*	9.9	39.0	72.9*	16.4	13*	72.5*
Cc1nn(CCC(=O)NNC(=O)NCc2ccccc2)c(C)c1[N+](=O)[O-]	.	-6.8	.	.	.	.	.	.
CN1CCN(c2ccc([N+](=O)[O-])c3no[n+]([O-])c23)CC1	-10.4	34.9*	-37.7	-7.7	86.0*	-2.0	>38	21.3
CC(NC(=O)C(C)N1CCN(Cc2ccccc2)CC1)c1ccccc1 (stereo unspecified)	0.7	10.3	-2.6	17.0	-0.5	-0.8	.	.
COC(=O)c1ccccc1-c1ccc(C(c2c(C)[nH][nH]c2=O)c2c(C)[nH][nH]c2=O)o1	-0.5	43.3*	1.2	12.9	95.5*	5.7	0.449*	-12.2
C/C(=N\NC(=O)CNc1ccccc1)c1ccccc1	8.6	-10.4	2.5	15.8	-0.7	0.3	.	.
O=C(C[C@H]1CC[C@H]2[C@@H](COC[C@H](O)CN2Cc2ccccc2)O1)NCCCN1CCOCC1	.	-4.4	.	.	.	.	.	.
CC(C)CCOP(=O)(c1ccc(N(C)C)cc1)C(O)c1ccccc1F (stereo unspecified)	6.1	6.2	-1.8	6.8	1.2	-5.3	.	.
Cc1cc(Cl)ccc1NC(=O)/N=C1/NC(=O)CS1	0.8	-0.7	.	.	.	.	.	.
O=C(c1ccccc1OCc1ccccc1)N(Cc1ccccn1)CC1CCCO1 (stereo unspecified)	.	-4.0	.	.	.	.	.	.
CCCOc1ccc(C2C(C#N)=C(N)Oc3nc[nH]c(=O)c32)cc1OC (stereo unspecified)	1.4	-14.3	2.7	17.4	0.5	2.2	.	.
SMILES	FBA Mtb inh	CCHF vOTU inh-1	SARS 3CLpro inh	DUSP3 inh	RecA intein inh	GDH-TPI inh	GFP chromo cs	CCHF vOTU inh-2
COc1ccc(Cc2nccc3cc(OC)c(OC)cc23)cc1OC	3.9	91.8*	-7.3	4.7	92.9*	6.3	7.3*	39.8*
COc1cc(C2C(C#N)=C(N)Oc3cc(C)oc(=O)c32)ccc1OC(=O)N1CCOCC1 (stereo unspecified)	2.9	2.4	-4.1	2.6	-1.0	-10.1	.	.
O=C1C(Cl)=C(NCc2cccnc2)C(=O)c2ccccc21	-4.4	70.0*	6.4	5.3	75.8*	9.3	9.41*	62.0*
O=C1C2=C(c3ccccc31)[N+](=O)C1CCCCC1N2[O-] (stereo unspecified)	-0.8	56.7*	-0.9	15.4	81.9*	4.8	7.95*	28.9
CC1=NN(c2ccc(C(=O)O)cc2)C(=O)/C1=C\c1ccc(OC(=O)c2cccs2)cc1	-3.4	54.9*	-0.8	5.3	92.8*	10.2	2.61*	7.0
CC1=NN(c2ccccc2)C(=O)/C1=C/c1ccc(Cl)cc1	0.0	88.8*	-0.7	9.2	85.0*	-1.4	3.23*	-26.7
COc1ccc2nc(Nc3nc(C)c(C(C)=O)s3)sc2c1	0.4	3.9	1.1	15.1	-0.3	4.4	.	.
COC(=O)[C@]12C[C@H](CC(=O)NCC3CCCCC3)C(=O)N(Cc3ccco3)C1=C[C@H](C(C)C)O[C@@H]2C1CC1	.	18.4	.	.	.	.	.	.
COc1ccc(Cl)cc1NC(=O)CN1CCN(S(=O)(=O)N2CCCCC2)CC1	1.4	0.8	0.8	-11.4	1.2	-6.0	.	.
CC1(C)C=C2C(=NN(c3ccccc3)C(N)=C2C#N)CO1	1.3	50.0*	0.7	19.2	90.4*	12.4	1.49*	100.3*
O=C1C(=O)c2ccccc2-c2ccccc21	-5.3	113.9*	4.4	26.9	53.5*	0.5	6.94*	96.2*
Cc1ccnc(N=O)c1	3.2	-4.1	.	.	.	1.8	.	.
O=C1C(Nc2cccc(O)c2)=C(N2CCCCC2)C(=O)c2ccccc21	2.4	88.5*	1.1	17.8	79.5*	6.6	3.03*	92.5*
Cc1cc(C(=O)CCl)c(C)n1CCc1ccc(F)cc1	5.1	8.5	9.2	22.7	27.0	-5.7	.	.
C=CCNC1=C(Cl)C(=O)c2ccccc2C1=O	-3.0	67.5*	5.8	4.5	34.5*	24.7	18.6*	59.2*
CCOc1cc(/C=C2/C(=O)N(c3ccccc3)N=C2C)ccc1OC(=O)c1ccco1	-1.1	67.7*	-2.2	9.1	78.0*	1.7	2.74*	-1.6
